From PubChem BioAssay
The entries come from a sample that favours hits as a whole.
Tg IFNy HTS: T. gondii growth inhibition under IFN-gamma; Toxoplasma gondii growth in IFN-gamma-treated host cells; stronger effect = lower value; activity change, negative = inhibition, % (concentration not given with the values); 3.8% of 69,000 active; AID 1259416; in the data active = activity change below about -70%, passing the limit was not always enough;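 also: host cells are HeLa cells infected with Toxoplasma gondii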
Active calls of the source: *; i = inactive; ! = a repeat was not active.

SMILES	Tg IFNy HTS
CNC(=O)c1ccc(-c2cc(NCCO)nc3[nH]ccc23)s1	10
CC(=O)N[C@@H]1C[C@H](CC(C)C)O[C@H](c2cn[nH]c2C2CCCCC2)C1	36
CN(Cc1cnc(-c2ccccn2)nc1)Cc1cccc2ncccc12	0
O=C(c1cccc(Cn2cccn2)c1)N1CCCC1c1ccccn1 (configuration not stated)	-8
CN1CCN(c2ncnc3c2c(C(=O)N(C)C)c2ccccn23)CC1	-6
COc1ccc(NC(=O)c2c(O)c3cccnc3n(-c3ccccc3)c2=O)cc1OC	-25
COc1ccc(OC)c(C2CCN(c3ncnc4[nH]ccc34)C2)c1 (configuration not stated)	-56
COC(C)c1cccc(-c2cnc(-n3cnnc3)c(C)c2)c1 (configuration not stated)	-11
Cc1ccc(F)c(NC(=O)CCC(=O)NC[C@H]2C[C@H]3C=C[C@H]2C32CC2)c1	11
CN(C)Cc1ccccc1Cn1cnc(-c2ccccc2)c1-c1cnc[nH]1	7
Cc1ccc2nc(C)c(C(=O)N3CCOC(CCN)C3)cc2c1 (configuration not stated)	8
COc1cccc(/C=c2\c(=O)n(Cc3ccccc3)c3nc4c(c(=O)n(C)c(=O)n4C)n23)c1	11
O=C(c1cc(C(F)(F)F)[nH]n1)N1C[C@@H]2C3CCC(CC3)[C@@H]2C1	-48
CCc1nc(N)c(C#N)c(-c2ccccc2)c1C	12
CC(C)(C)OC(=O)Nc1cc(-c2cn[nH]c2C2CCCN(C(=O)OC(C)(C)C)C2)ccn1 (configuration not stated)	-102*
O=C(Nc1ccc(F)c(Cl)c1)c1c(O)c2cccnc2[nH]c1=O	69
CC1CCN(c2ncnc3c2cnn3CC(=O)Nc2ccccc2C(F)(F)F)CC1	-81*
CN(Cc1ccncc1)C1COC2(CCN(c3ncc(F)cn3)CC2)C1 (configuration not stated)	77
Cc1cccc(S(=O)(=O)N2CCc3c(CNc4ncccn4)nn(C)c3C2)c1	2
O=C(c1ccoc1)N1CCC2(CC1)CN(c1cccnc1)C(=O)CO2	-8
O=C(CCc1cccc(F)c1)N(Cc1ccccn1)CC1CCCO1 (configuration not stated)	-25
O=C1Nc2ccc(F)cc2/C1=N/N1CCOCC1	69
COc1cc(Cc2nc(CC(C)C)n[nH]2)cc(OC)c1OC	23
O=C(c1cccnc1)N1CCc2c([nH]c3ccccc23)C1c1ccc(F)cc1 (configuration not stated)	76
COc1cc(OC)c(NC(=O)c2nc(Nc3ccc(C)cc3)c3ccccc3n2)cc1Cl	35
SMILES	Tg IFNy HTS
Cc1cc2c(cc1-c1c(-c3ccccc3)ncn1Cc1cccnc1)OCO2	-29
CN1CCN(c2cccc(Nc3nc4c(-c5ccc(S(C)(=O)=O)cc5)cccn4n3)c2)CC1	17
O=C1NCC2(CCCN(C(=O)Cc3cccnc3)CC2)O1 (configuration not stated)	-1
Cc1nc(C2CCC(CNC(=O)C3Cc4ccccc4CN3C)CC2)ccc1C(N)=O (configuration not stated)	14
COc1cccc(CNC(=O)c2c(O)c3ccccc3n(-c3ccccc3)c2=O)c1	-5
Cc1cnc(CN[C@@H]2CN(C(=O)Nc3ccccc3C)C[C@H]2O)cn1	7
CC(C)c1c(O)ccc2c1CCC1C(C)(C)CCC[C@]21C (some centres not stated)	-46
COc1ccc(-c2nc(Nc3ccccc3)c3ccccc3n2)cc1	-38
Cc1noc(C)c1NC(=O)Nc1ccc2c(c1)C(=O)N([C@@H](C)CO)C[C@H](C)[C@@H](CN(C)S(=O)(=O)c1cccs1)OCCCC[C@@H](C)O2	337
Nc1ncnc2c1ncn2C1CCCO1 (configuration not stated)	16
OC1(C(F)(F)F)CC(/C=C/c2ccc3c(c2)OCO3)=NN1 (configuration not stated)	-86*
C[C@H]1CN([C@@H](C)CO)C(=O)CCCn2nncc2CO[C@@H]1CN(C)C(=O)c1ccc(N2CCN(C)CC2)cc1	177
CCOc1ccc(CC(=O)N2CCCCC2c2ccnc3ncnn23)cc1 (configuration not stated)	14
Cc1cccc(-c2ccc([C@H]3[C@@H](CO)N4CCCCN(S(=O)(=O)c5ccccc5F)C[C@H]34)cc2)c1	-80*
COc1ccc(COc2ccc(Cc3cnc(N)nc3N)cc2OC)cc1	-77*
Cc1ccc(-c2cc(N)c(=O)n(CC(=O)Nc3ccc4c(c3)OCO4)n2)o1	-24
CC1=C(C(=O)NCCCN2CCCC(C)C2)C2(CCN(S(C)(=O)=O)CC2)OC1=O (configuration not stated)	21
Cn1cc(C(=O)NCc2cn3c(n2)CNCC3)cn1	87
COc1cc(C(=O)N2CCC3(CC2)NC(=O)c2ccc(Cl)cc2N3)cc(OC)c1OC	132
Cc1cc(C)cc(N2CCN(Cc3ccc(-c4ccn[nH]4)o3)CC2=O)c1	4
CC(C)c1cc(C(C)C)c(S(=O)(=O)Nc2ccc(O)cc2)c(C(C)C)c1	-75*
COc1ccc2c(c1)NC1(CCN(S(=O)(=O)c3ccc(CC(C)C)cc3)CC1)c1cccn1-2	9
COc1ccccc1CN(C(=O)CCn1nc(C)c(C)c1C)C1CC1	-8
OC1(C(F)(F)F)CC(c2nccs2)=NN1 (configuration not stated)	-13
CCc1cc(N2CCN(S(=O)(=O)CC)CC2)nc(N2CCOCC2)n1	-40
SMILES	Tg IFNy HTS
CCN1c2cc(C)ccc2-n2cccc2C12CCN(C(=O)Nc1ccccc1OC)CC2	-88*
CC1CC(C)CN(C(=O)c2nc(-c3cccc(F)c3)n3c2CCCCC3)C1 (configuration not stated)	-54
CC1CCCCN1C(=O)c1cc(-c2cnc(-c3ccccc3)nc2)cn1C (configuration not stated)	i
O=C(CSc1nc2ccccc2n1Cc1ccccc1)Nc1ccccn1	-6
CCN1C(=O)CC(c2ccncc2)C12CCN(CCO)CC2 (configuration not stated)	-7
CC(C)NCC(O)COc1cccc2ccccc12 (configuration not stated)	-5
CCCN1C(=O)CCc2cc(NC(=O)c3cc(Cl)ccc3OC)ccc21	-93*
COc1ccc(Cl)cc1C(=O)NCCc1csc(-c2ccc(F)cc2)n1	-84*
Cc1cccc(-c2cc3nc(C)cc(=O)n3[nH]2)c1	-21
Fc1ccc(-c2nnc(-c3nc(N4CCN(c5cccc(Cl)c5)CC4)c4ccccc4n3)o2)cc1	31
Cc1ccccc1S(=O)(=O)N1CCC2(CC1)Nc1cc(F)ccc1-n1cccc12	40
Cc1ccc(S(=O)(=O)Nc2ccc3c(c2)C(=O)N([C@H](C)CO)C[C@H](C)[C@@H](CN(C)Cc2ccc(C(F)(F)F)cc2)O3)cc1	14
CC/C(=C(\c1ccccc1)c1ccc(OCCN(C)C)cc1)c1ccccc1	-66
OC(CN1CCNCC1)Cn1c2ccc(Br)cc2c2cc(Br)ccc21 (configuration not stated)	-74*
Cc1ccc(CN2CC[C@@H]3C[C@@H](c4nnc(C5CC5)o4)O[C@H]3C2)s1	9
O=c1[nH]c2cc3c(cc2cc1CNc1ccc(N2CCCCC2)cc1)CCC3	-99*
CCOc1ccc(Nc2nc3ccccc3nc2Nc2ccc(OCC)cc2)cc1	-100*
